Keap1 Nrf2 FP: disrupts human Keap1 binding to Nrf2 peptide; Keap1 Kelch-Nrf2 peptide fluorescence polarization, 1536-well; inhibition, % at 9.4 µM; AID 504523; actives 0.15% (n = 340,000); Q14145; in the data active means inhibition above about 12%;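 further: human Keap1 Kelch domain with fluorescein labeled Nrf2 9mer peptide probe; 0% = neutral control wells and 100% = peptide positive control; higher means more block of Keap1 binding to Nrf2 peptide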
Bcl-xL primary: Bcl-xL (human) inhibition; Q07817; GST-Bcl-xL / FITC-Bim BH3 peptide fluorescence polarization; inhibition, % at 10.9 µM; actives 0.7% (n = 320,000);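 active means inhibition above the mean of all tested compounds plus 3 SD, cutoff set per campaign, cut at about 30% in these data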;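 further: 0% = DMSO wells and 100% = unlabeled Bim-BH3 peptide competitor; inhibitors lower millipolarization by displacing the labeled peptide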
GLD-1 RNA inh: GLD-1-TGE RNA interaction inhibition (C. elegans); Q17339; purified GLD-1 + fluorescein TGE RNA, fluorescence polarization; inhibition, % at 5.96 µM; actives 0.44% (n = 320,000); AID 2280;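 active means percent inhibition above a per-plate cutoff, the plate mean of test compounds plus 3 SD, cut at about 30% in these data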;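 further: 0% = DMSO wells with GLD-1 and probe and 100% = wells lacking GLD-1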
LANA DNA inh: KSHV C-LANA DNA binding inhibition. MBP-C-LANA/FAM-LBS DNA binding, fluorescence polarization. inhibition, % at 9 µM. actives 0.078% (n = 340,000);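 active means highest replicate inhibition at or above 60% at 9 µM, even if other replicates fall short; inactive means all replicates below 60% inhibition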;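 further: 0% = neutral control wells and 100% = 4 µM acridine orange control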
E coli Lon inh: inhibitors of E. coli Lon protease. P0A9M0. purified E. coli Lon protease, fluorescence polarization. inhibition, % at 7.94 µM. actives 0.42% (n = 360,000); in the data active means inhibition above about 13%, passing the limit was not always enough;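 further: 0% = enzyme with probe and DMSO and 100% = no enzyme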
Target sequence (P0A9M0 whole entry, looked up): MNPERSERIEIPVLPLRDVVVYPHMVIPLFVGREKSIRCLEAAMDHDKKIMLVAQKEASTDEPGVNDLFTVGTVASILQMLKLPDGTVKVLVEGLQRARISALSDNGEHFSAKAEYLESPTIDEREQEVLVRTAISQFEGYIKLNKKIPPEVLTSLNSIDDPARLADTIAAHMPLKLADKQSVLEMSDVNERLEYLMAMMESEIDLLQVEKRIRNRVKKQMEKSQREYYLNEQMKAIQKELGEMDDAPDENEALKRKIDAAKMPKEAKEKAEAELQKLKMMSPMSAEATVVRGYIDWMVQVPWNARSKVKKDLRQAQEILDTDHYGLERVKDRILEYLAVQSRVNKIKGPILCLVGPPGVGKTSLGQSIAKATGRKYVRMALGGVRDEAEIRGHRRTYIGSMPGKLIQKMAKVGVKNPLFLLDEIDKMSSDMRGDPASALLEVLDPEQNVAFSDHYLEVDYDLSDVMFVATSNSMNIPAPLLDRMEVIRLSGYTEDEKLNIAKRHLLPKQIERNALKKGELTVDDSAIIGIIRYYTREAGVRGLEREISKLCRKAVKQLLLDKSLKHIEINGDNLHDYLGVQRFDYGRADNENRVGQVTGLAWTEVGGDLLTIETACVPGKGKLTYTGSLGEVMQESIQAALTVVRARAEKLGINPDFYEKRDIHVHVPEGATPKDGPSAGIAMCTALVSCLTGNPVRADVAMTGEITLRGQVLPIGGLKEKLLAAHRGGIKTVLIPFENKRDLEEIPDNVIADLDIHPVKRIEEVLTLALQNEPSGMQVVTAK
MCL1 BIM primary: inhibitors of human MCL1 binding to BIM-BH3 peptide. Q07820. GST-MCL1 / FITC-Bim-BH3 fluorescence polarization. inhibition, % at 10.9 µM. actives 0.68% (n = 320,000);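 active means inhibition above the mean inhibition of all tested compounds plus 3 SD, set per campaign, cut at about 40% in these data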;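 further: 0% = DMSO wells and 100% = unlabeled Bim-BH3 peptide control; higher means more loss of mP so more displacement of Bim peptide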
Bcl-xL conf: Bcl-xL (human) inhibition, MCL1 counter-screen confirmation; shares compounds with MCL1 BIM primary; GST-Bcl-xL / FITC-Bim BH3 peptide FP binding; inhibition, % at 10.9 µM; actives 54% (n = 1,700);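 active means inhibition above a cutoff equal to the mean inhibition of all tested compounds plus 3 SD, cut at about 30% in these data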;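 further: 0% = DMSO wells and 100% = unlabeled Bim BH3 control peptide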
MCL1 inh confirm: MCL1-BIM-BH3 interaction inhibition, confirmation; shares compounds with MCL1 BIM primary; GST-MCL1 / FITC-Bim-BH3 fluorescence polarization; inhibition, % at 10.9 µM; actives 61% (n = 1,700);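 active means inhibition above the average of all tested compounds plus 3 SD, cut at about 40% in these data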;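 further: 0% = DMSO wells and 100% = unlabeled Bim-BH3 control peptide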
* hit, by the source's call; nt = not tested or not shown; + = active, no number. Sampled rows, rich in hits. Any-hit rate of the full collection: about 1.3%.

SMILES | Keap1 Nrf2 FP | Bcl-xL primary | GLD-1 RNA inh | LANA DNA inh | E coli Lon inh | MCL1 BIM primary | Bcl-xL conf | MCL1 inh confirm
CCc1ccc[n+](-c2nc3ccccc3nc2C(=C=[N-])C#N)c1 | 0 | 88* | 50* | 3 | -25 | 84* | 21 | 27
Cc1nc(-c2ccc(S(=O)(=O)N3CCN(C4c5ccccc5-c5ccccc54)CC3)s2)cs1 | -2 | 12 | -2 | 1 | 6 | 7 | nt | nt
O=C(OCC(=O)N1CCCC1)c1cc(F)c(F)cc1Cl | 0 | 5 | 4 | 2 | -17 | 2 | nt | nt
Cc1ccc(Cn2cc(-c3ccccc3)nn2)cc1 | -4 | 3 | 1 | 0 | -9 | 6 | nt | nt
COc1ccc(NC(=O)CCNC(=O)N2CC(=O)Nc3ccccc32)cc1OC | nt | nt | nt | nt | -1 | nt | nt | nt
O=C(CNc1cccc2ccccc12)N/N=C/c1ccc(C(=O)O)cc1 | 2 | 7 | 6 | 1 | -2 | 68* | 13 | 52*
Clc1ccc(/C=N/NC2=Nc3cccc4cccc2c34)cc1 | -7 | 25 | 10 | 1 | -11 | 32 | nt | nt
Cc1cc2oc(=O)cc(CN3CCOCC3)c2cc1C(C)C | -2 | 2 | 1 | 0 | -1 | 3 | nt | nt
CC(=O)Nc1ccc(NC(=O)C(C)OC(=O)/C(C#N)=C/c2ccc(N(C)C)cc2)cc1 (stereo unspecified) | -2 | + | 136* | 6 | -112 | + | 165* | 191*
Cc1ccc(C2Nc3cccc4cccc(c34)N2)s1 | 3 | 51* | 22 | 0 | -1 | 61* | 16 | 8
COc1ccc(Br)c(C(=O)N2CCN(S(=O)(=O)c3cccs3)CC2)c1 | 1 | 6 | -3 | 0 | 4 | 1 | nt | nt
COc1ccc(NC(=O)C2Cc3c(-c4ccc(NC(C)=O)cc4)ccnc3O2)cn1 (stereo unspecified) | nt | nt | nt | nt | 12 | nt | nt | nt
CC(C)OCCCn1c(=NC(=O)c2cccs2)c(C#N)cc2c(=O)n3ccccc3nc21 | nt | 106* | 58* | nt | 2 | 114* | 23 | 28
COC(=O)c1c(C(=O)OC)c2ccccn2c1C(=O)c1ccccc1 | -4 | 4 | 7 | -2 | -5 | -8 | nt | nt
COc1ccccc1-c1cnc(C(O)c2cc(Cl)cc(Cl)c2)[nH]1 (stereo unspecified) | nt | nt | nt | nt | -4 | nt | nt | nt
CNc1ccccc(-c2ccc3cc4c(cc3n2)OCO4)c1=O | 4 | 91* | 14 | 5 | 12 | 114* | 34* | 33
O=C(COC(=O)c1ccc(O)cc1O)NC12CC3CC(CC(C3)C1)C2 | -4 | 139* | 100* | 2 | 0 | 158* | 11 | 16
CC(=O)OCC1=C(C(=O)O)N2C(=O)C(NC(=O)c3ccc(COc4c(C)cccc4Cl)o3)C2SC1 (stereo unspecified) | -5 | 25 | -3 | 7 | -1 | 43* | 17 | 51*
Cc1ccc(C)c(OCCC(=O)OC(C)C(=O)Nc2c(C)n(C)n(-c3ccccc3)c2=O)c1 (stereo unspecified) | -5 | 0 | -2 | 1 | -7 | 1 | nt | nt
CCN(CC)c1nc(C)c2c(c1C#N)CC(C)(C)OC2 | 2 | 8 | -2 | 1 | 0 | 4 | nt | nt
CCOC(=O)[C@H]1[C@H]2COc3cc(OC)ccc3[C@@H]2N2C(=O)CN(CC3CCCO3)C(=O)[C@@]12C (stereo partly specified) | -2 | 7 | 7 | 1 | 6 | 9 | nt | nt
Cc1cc(Br)cn2c(Cc3ccsc3)c(-c3cccc(Cl)c3)nc12 | nt | nt | nt | nt | -5 | nt | nt | nt
O=C(CN1C(=O)/C(=C\c2ccco2)SC1=S)Nc1ccc(O)cc1C(=O)O | -5 | 46* | -1 | 64* | -25 | 76* | 23 | 38
Cc1ccc(CN2CCN(C3CSCCSC3)CC2CCO)cc1 (stereo unspecified) | 1 | 2 | 2 | -2 | -3 | 4 | nt | nt
O=c1cc2oc3cc(O)c(O)cc3c(-c3ccccc3[N+](=O)[O-])c-2cc1O | 2 | 31* | 8 | 26 | 3 | 87* | 62* | 104*
SMILES | Keap1 Nrf2 FP | Bcl-xL primary | GLD-1 RNA inh | LANA DNA inh | E coli Lon inh | MCL1 BIM primary | Bcl-xL conf | MCL1 inh confirm
CCCc1ccc(C(O)c2ncc(-c3cccc(C)c3)[nH]2)cc1 (stereo unspecified) | nt | nt | nt | nt | -8 | nt | nt | nt
O=C(NNc1c2ccccc2nc2ccccc12)C12CC3CC(CC(C3)C1)C2 | 1 | 5 | -5 | -1 | 11 | 3 | nt | nt
Cc1ccc(C)c(S(=O)(=O)Nc2ccc3oc(C)c(C(=O)O)c3c2)c1 | -4 | 12 | 1 | 11 | -14 | 42* | 21 | 60*
Cc1ccsc1C(=O)OCC(=O)NC1CCCCC1 | nt | nt | nt | nt | 9 | nt | nt | nt
N#Cc1cc(Oc2cccc3cccnc23)c(-n2nnc3ccccc32)cc1C#N | -8 | 143* | 44* | -1 | 13 | 139* | 17 | 25
CCOC(=O)c1cc2n(c1/N=C/N(C)C)-c1ccccc1C2=O | 5 | 192* | 169* | 33 | 7 | + | 186* | +
CCOc1ccc(/C=C/C(=O)Nc2ccc(OC)cc2[N+](=O)[O-])cc1 | 0 | 57* | 63* | 20 | 6 | 83* | 60* | 68*
O=c1c2ccccc2oc2cc(OCc3ccc(F)cc3)cc(O)c12 | -3 | nt | nt | -2 | -1 | nt | nt | nt
CC1(C)CC(=O)C2=C(C1)Nc1ccccc1N=C2 | nt | 91* | 63* | nt | nt | 106* | 29 | 27
O=C(CCCN1C(=O)/C(=C/c2ccco2)SC1=S)Nc1ccccc1C(=O)O | -3 | 40* | -1 | 66* | -8 | 83* | 39* | 73*
N#CC(C#N)=Cc1c[nH]c(=O)c(C#N)c1Nc1ccccc1 | nt | 56* | 26 | nt | 2 | 55* | 46* | 56*
O=C(CN1CCC(NC(=O)C2CCCCC2)CC1)NCc1ccco1 | -2 | 7 | 2 | 1 | 5 | 4 | nt | nt
COc1cc2c3nnc(-c4ccc(F)cc4)c-3cn(Cc3cccc(F)c3)c2cc1OC | 1 | 76* | -5 | 17 | -9 | 85* | 82* | 87*
Cc1cc[n+](-c2[nH]c(=O)sc2/C=N/N=C(\[O-])c2ccncc2)cc1C | 2 | 15 | 9 | 1 | 3 | 15 | nt | nt
COCCn1cc(-c2csc(N)n2)c2ccccc21 | -6 | 54* | 26 | 4 | 8 | 60* | 16 | 14

High-throughput results: PubChem, several laboratories
